Screens (PubChem)
This is a sample that favours compounds with a hit; in the whole collection about 10% have one here.
G9a block: blocks human histone lysine methyltransferase G9a; G9a H3K9 monomethylation, AlphaScreen, 2 h; Potency, µM (top dose mostly 102 µM), for the others: top-dose activity, negative = inhibition, usual class: inhibitors; 8.8% of 350,000 active; also: potency is read from the fitted curve at half-maximal effect; % is scaled to controls: 0 for no effect and ±100 for the full control effect; nearly all actives have a fitted effect of over 75% in size
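AlphaScreen read-out: biotin-H3K9 peptide (500 nM) methylation by 20 nM enzyme with 20 uM SAM, 2 h at room temperature after 15 min compound preincubation; anti-monomethyl H3K9 antibody plus donor/acceptor beads, 10 min dark.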
CtBP-E1A blk: CtBP/E1A binding inhibition. AlphaScreen GST-E1A/His-CtBP binding, 1536-well; stronger effect = lower value. activity change, % (test concentration not listed). 0.49% of 340,000 active. AID 651724; in the data active = activity change below about -65%; inconclusive = mostly about -30% to -63%; also: % is scaled to controls: 0 for no effect and ±100 for the full control effect
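Protein mix (5X: 125 nM each GST-E1A, His-CtBP) was incubated with pinned compound 2 h at 37 deg C in dark, in 50 mM Tris pH 8.0 buffer with 300 mM NaCl. Glutathione donor and nickel acceptor beads followed; AlphaScreen signal read after 1 h.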
JMJD2A Tudor inh: inhibitors of human JMJD2A Tudor domain. 4.4% of 390,000 active. AlphaScreen JMJD2A-Tudor / H3K4me3 peptide binding. Potency, µM (series often up to 114 µM), for the others: top-dose activity change, negative = inhibition, actives largely listed as inhibitors. O75164; also: potency is read from the fitted curve at half-maximal effect; % is scaled to controls: 0 for no effect and ±100 for the full control effect; nearly all actives have a fitted effect of over 50% in size
Six1-Eya2 inh: inhibitors of human Six1/Eya2 interaction; Q15475+O00167; AlphaScreen GST-Six1/His-Eya2 binding, biochemical; stronger effect = lower value; activity change, % (test concentration not listed); 0.56% of 360,000 active; in the data active = activity change below about -65%; inconclusive = mostly about -30% to -63%; also: % is scaled to controls: 0 for no effect and ±100 for the full control effect
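Compounds are tested against tagged Six1 and Eya2 proteins bridged by glutathione donor and nickel acceptor beads; after a one-hour incubation at 37 °C without light, AlphaScreen emission is recorded.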
HP1b binding inh: inhibitors of HP1-beta chromodomain binding to methylated histone tails; AID 540317; Potency, µM (top dose mostly 114 µM), inactives show at the highest dose activity change, negative = inhibition, usual class: inhibitors; 0.56% of 390,000 active; AlphaScreen HP1-beta / biotin-H3K9me3 peptide binding; also: potency is read from the fitted curve at half-maximal effect; nearly all actives have a fitted effect of over 70% in size
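Compound inhibition of the preformed complex between 50 nM HP1-beta and 50 nM biotinylated H3K9me3 peptide was read by AlphaScreen. Buffer was PBS pH 7.4 with 0.01% Tween-20. Incubations ran 30 min at room temperature, with 10 ug/mL donor/acceptor beads.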
BAZ2B inh: BAZ2B (human) inhibition. AlphaScreen BAZ2B-H3K14Ac peptide displacement. Potency, µM (series often up to 114 µM), inactives show at the top dose activity change, negative = inhibition, usual class: inhibitors. 4.4% of 360,000 active; also: potency is read from the fitted curve at half-maximal effect; % is scaled to controls: 0 for no effect and ±100 for the full control effect; nearly all actives have a fitted effect of over 60% in size
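Compounds, titrated to a top concentration of 110 uM, were incubated 30 min at room temperature with preformed BAZ2B/acetyl-K14 H3 peptide complex (50 nM each). Proximity signal was measured by AlphaScreen after 20 min with beads.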
* hit, by the source's call; u = inconclusive; x = no result given; [ ] = remark or other dose. Unless noted, calls follow the shape of the dose curve; as a rule, active = well fitted inhibition curve with a large enough effect; inconclusive = small, poorly fitted or top-dose-only effect; inactive = no such curve, though single readings can be large or run the other way.

SMILES	G9a block	CtBP-E1A blk	JMJD2A Tudor inh	Six1-Eya2 inh	HP1b binding inh	BAZ2B inh
CCCCOc1ccc(NC(=O)CN2CCN(Cc3ccccc3)CC2)cc1	18%	3	-16%	-6	23%	-21%
CCOC(=O)c1c(NC(=O)CSc2nnc(C)c(=O)[nH]2)sc(C)c1-c1ccc(C)cc1	-12%[12.7 µM]	-21	-34%	-25	7%	-22%
FC(F)(F)c1ccc(Cl)c(-n2c(-c3cc(-c4ccco4)[nH]n3)n[nH]c2=S)c1	16µM*	-4	-30%	-9	11%	-38%
O=C(Nc1ccc(-c2nnn(CC(=O)N3CCN(C(=O)c4ccco4)CC3)n2)cc1)c1ccc(F)cc1	56µM*	-9	-5%[11.4 µM]	-2	54%	79µM*
COc1cc(CN2CCC(Cc3ccccc3)CC2)cc(OC)c1OC	x	-7	25µM*	-4	u	79µM*
CN1CCc2c(sc3nc(NN)n(-c4ccc(Cl)cc4)c(=O)c23)C1	45µM*	x	u	-8	3%	u
COc1ccc(-c2[nH]c(-c3cccc(OC)c3)nc2SCC(=O)NCc2ccco2)cc1	18µM*	-7	u	-20	-15%	u
CN(CCOc1ccccc1)CC(=O)Nc1ccc(Cl)c(S(=O)(=O)N(C)C)c1	8.9µM*	0	2.8µM*	-2	-7%	x
CCOc1cccc(C2/C(=C(\O)c3ccc4c(c3)OCCO4)C(=O)C(=O)N2Cc2ccncc2)c1 (stereo unspecified)	-10%	5	-14%	1	26%	-16%[57.1 µM]
Cc1c(O)ccc(C(=O)CN2CCN(c3ccccc3F)CC2)c1O	u	x	7%	2	43%	u
Cc1cccc(CNc2ccnc(-c3ccccc3C(F)(F)F)n2)c1	14%[0.501 µM]	x	x	x	x	x
O=C1Nc2ccccc2C(=O)C1(Cl)Cc1ccccc1 (stereo unspecified)	u	-7	50µM*	1	u	79µM*
Clc1nc(-c2n[nH]nc2Cl)n[nH]1	-18%[59 µM]	8	-33%	1	23%	-5%
COc1cccc(C(=O)Nc2ccc(NC(C)=O)cn2)c1	-4%[59 µM]	-1	-7%	0	27%	-5%
CC(=O)/C(N=Nc1cccc(C(F)(F)F)c1)=C(\C)O	2%	5	-18%	-5	25%	-17%
COc1ccc2nc(NC(=O)c3cc(=O)c4cc(C)cc(C)c4o3)sc2c1	-32%[59 µM]	x	-35%	x	2%	-12%
CN(C)CCSc1nnc2[nH]c3ccccc3c2n1	1.4µM*	-21	-9%	-17	26%	-4%
O=C(CCn1c(=O)[nH]c2ccsc2c1=O)NCc1ccc(F)cc1	-4%	-3	-14%	0	6%	5%
COc1ccc(N2CCN(CC(=O)Nc3nc(C)cs3)CC2)cc1	3.5µM*	-1	5.6µM*	-16	40µM*	11µM*
CCCCC(CC)CNC(=O)CN1C(=O)CSc2ccc(S(=O)(=O)N3CCOCC3)cc21 (stereo unspecified)	6%[59 µM]	x	-15%	x	7%	3%
CCC(C)c1ccccc1OCCOCCN1CCCC1 (stereo unspecified)	13µM*	-1	2.5µM*	7	u	u
COc1ccc(C=C2c3ccccc3C(=O)c3ccccc32)c(OC)c1	28µM*	x	x	x	x	13µM*
Cc1ccccc1C(=O)Nc1c(C(=O)N(CCN(C)C)Cc2ccco2)oc2ccccc12	-14%	-12	-34%	-14	-1%	u
COc1ccc(-n2c(/C=C/c3cccc(C(F)(F)F)c3)nc3ccccc3c2=O)cc1Cl	1%[59 µM]	x	-8%	x	21%	0%
NC(N)=NCC1COc2ccccc2O1 (stereo unspecified)	25%[12.7 µM]	x	x	x	x	x
SMILES	G9a block	CtBP-E1A blk	JMJD2A Tudor inh	Six1-Eya2 inh	HP1b binding inh	BAZ2B inh
CC(=NNC(=S)Nc1ccc(C)cc1)c1ccccn1	x	-8	79µM*	-85*	u	x
CCOC(=O)COc1ccc(-c2nnn(CC(=O)Nc3ccccc3)n2)cc1	11%[59 µM]	x	-3%	x	30%	-6%
Cn1cnc(S(=O)(=O)N2CCCCC2c2cc(C(=O)Nc3cccc4c3CCCC4)no2)c1 (stereo unspecified)	x	1	x	-1	x	x
Cc1cc(/C=C2/SC(=S)N(c3ccc([N+](=O)[O-])cc3)C2=O)c(C)n1-c1cccnc1	10µM*	-8	u	-9	-31%	u
Cn1c(=O)n(C)c2cc(CNCc3ccccc3Cl)ccc21	6%[59 µM]	x	0%	x	50%	-20%
O=C(O)CN1C(=O)/C(=C\c2cc(Br)ccc2OCc2ccccc2Cl)SC1=S	14µM*	-17	u	-17	-20%	45µM*
CC(CCc1ccccc1)NC(=O)CN1CCSc2ccccc21 (stereo unspecified)	32µM*	-25	56µM*	-13	79µM*	u
Fc1ccc(COc2ccc(Br)cc2CNCc2ccncc2)cc1	50µM*	-1	u	3	17%	50µM*
CC1c2ccccc2N(S(=O)(=O)c2ccccc2)C1C (stereo unspecified)	x	21	82%	11	103%	x
COc1ccc(NC(=O)C2(C)CCCN2C(=O)C(C)C)cc1OC (stereo unspecified)	x	23	x	19	x	x
COc1ccc2oc(=O)c(C(=O)NCCc3c(C)[nH]c4ccc(C)cc34)cc2c1	u	x	u	x	u	25µM*
COc1cccc(NC(=O)CN2CCSc3ccccc32)c1	22µM*	-7	-33%	-22	3%	u
O=C(CSc1nc(-c2ccccc2)[nH]c1-c1ccc(F)cc1)NC1CCCC1	-48%[59 µM]	x	u	x	0%	-25%
S=C(NCc1ccco1)Nc1ccc(Cl)cn1	8.9µM*	-18	-33%	-14	10%	u
O=S(=O)(c1c(F)cccc1F)N1CCN(C(=S)NCc2ccc3c(c2)OCO3)CC1	32µM*	-1	-11%	-12	-6%	-29%
O=C(COC(=O)CSc1ccc([N+](=O)[O-])cc1)NC1CCCCCCC1	45µM*	-11	u	5	u	-8%
COc1cccc(NC(=O)COC(=O)CCn2c(C)csc2=O)c1	5%	6	-5%	-1	29%	4%
O=C(/C=C\c1ccco1)Oc1cccc2cccnc12	-47%	-74*	u	-76*	-12%	32µM*
CCC1CN(C(=O)N2CCC(C(=O)NCc3ccc(C)o3)CC2)c2cc(C)ccc2O1 (stereo unspecified)	45µM*	-6	-26%	-7	22%	-23%
CCOc1ccc(-c2csc(NC(=O)c3ccco3)n2)cc1	40µM*	x	-22%	2	11%	-6%
CC(C)CCNC(=O)[C@@H](c1ccccc1)N1Cc2ccccc2C1=O	-7%[59 µM]	x	-11%	x	24%	-7%
C=CCn1c(CCc2cc(C(C)(C)C)c(O)c(C(C)(C)C)c2)n[nH]c1=S	2µM*	3	u	4	-15%	-29%
C/C(CCCO)=N/Nc1ccc([N+](=O)[O-])cc1[N+](=O)[O-]	-2%	-2	-25%	-8	3%	u
Cc1ccc(-c2[nH]ncc2CNCc2ccc(CN(C)C)cc2)cc1	x	x	-10%	x	34%	x
